Source: PubChem
Rows were chosen to be rich in hits. Some 3.6% of all compounds tested hit in one or more screens of this group.
Anthrax LF prot: anthrax lethal factor protease inhibition; inhibition, % at 10 µM; hit rate 0.12% among 360,000; P15917; multiplex microsphere protease cleavage assay, LF; note: plate controls were buffer without enzyme for full effect and enzyme alone for no effect
BoNT A protease: BoNT A light chain protease inhibition | multiplex microsphere protease substrate cleavage, flow cytometry | hit rate 0.17% among 360,000 | inhibition, % at 10 µM; note: plate controls were buffer without enzyme for full effect and enzyme alone for no effect
Bead autofluor: flagged as autofluorescent in microsphere protease counterscreen | hit rate 3.1% among 360,000 | compound autofluorescence counterscreen, microsphere flow cytometry; active compounds read high | fluorescence intensity (no concentration beside the values) | AID 624483; in the data active = fluorescence intensity above about 16000; inconclusive = no clear call, values can overlap the other calls
BoNT-F LC inh: inhibitors of Botulinum neurotoxin F light chain protease. inhibition, % at 10 µM. Multiplex microsphere protease cleavage assay, flow cytometry. hit rate 0.22% among 360,000. AID 588497; in the data active = inhibition above about 35%, passing the limit was not always enough; inconclusive = no clear call, values can overlap the other calls; note: plate controls were buffer without enzyme for full effect and enzyme alone for no effect
MazF activator: increases E. coli MazEF RNase cleavage of RNA. AID 504720. hit rate 0.32% among 350,000. activation, % at 20 µM. P0AE70. FAM/BHQ RNA-DNA oligo cleavage fluorescence, 5 h; in the data active = activation above about 50%
Active calls of the source: *; ? = inconclusive; . = no result shown; + = active, no number. Cut-off read from the data, not from the text of the source, unless noted: active = inhibition above about 30%; inconclusive = no clear call, values can overlap the other calls; inactive = below that.

SMILES | Anthrax LF prot | BoNT A protease | Bead autofluor | BoNT-F LC inh | MazF activator
Cc1ccc(C)c(S(=O)(=O)NCc2cccnc2)c1 | -1.6 | -1.6 | 21139* | -4.1 | 6.2
Cc1ccc(C=NNc2nc3c([nH]2)c(=O)n(C)c(=O)n3C)cc1 | -5.2 | -0.2 | 2835 | -5.7 | 10.7
CCCNC(=O)C1(C)CCN(C(=O)c2ccc3snnc3c2)C1 (configuration not stated) | 0.1 | 0.6 | 2760 | 4.6 | .
O=C(c1ccc2nc3ccc(Cl)cc3c(=O)n2c1)N1CCOCC1 | -0.2 | -1.7 | 21084* | -0.3 | -3.9
Cc1ccc(NC(=O)CSCC#N)cc1 | -8.0 | ? | 18468* | -11.7 | 3.5
CCCCNC(=O)C1(C)CCCCN1C(=O)c1cc(-c2ccccc2)cs1 (configuration not stated) | -0.4 | 0.1 | 3593 | -1.7 | .
CCOC(=O)c1ccccc1NC(=O)c1ccc(Cl)c(S(=O)(=O)N2CCOCC2)c1 | -8.8 | ? | 21650* | 0.7 | -7.9
CCOC(=O)C1=CCN(S(=O)(=O)c2ccc(Br)cc2)C1c1ccc(C)cc1 (configuration not stated) | -6.9 | 0.0 | 4429 | -7.6 | .
COc1ccc(NC(=O)CSc2n[nH]c(N)n2)c([N+](=O)[O-])c1 | -1.2 | -0.5 | 23423* | 1.4 | -3.3
O=C(CN1C(=O)c2ccccc2C1=O)OC(C(=O)c1ccc(Cl)cc1)c1ccccc1 (configuration not stated) | -1.3 | -4.4 | 21488* | -6.1 | -4.5
O=C(Nc1cccnc1)Nc1ccccc1Cl | -2.7 | 0.5 | 5339 | -0.9 | 2.0
CCOC(=O)N1CCN(C(=O)c2cnn3c(C)c(Cc4ccc(C)cc4)c(C)nc23)CC1 | 0.5 | ? | 23293* | 1.3 | -6.9
COc1ccc(S(=O)(=O)NN=C2CCCCC2)cc1 | -4.1 | -0.4 | 10962 | -5.3 | 15.4
COc1ccc(-n2cc(-c3ccccc3)c3c(N4CCN(CCO)CC4)ncnc32)cc1 | -2.5 | 7.2 | 20444* | 7.5 | -10.0
COc1ccc(C2C(=O)c3ccccc3C2=Nc2ccc(Br)cc2)cc1 (configuration not stated) | -2.7 | -0.1 | 3663 | 5.4 | 12.7
COc1ccccc1Cn1c(=S)[nH]c2cc(C(=O)N3CCCC(C)C3)ccc2c1=O (configuration not stated) | -4.2 | -0.2 | 4176 | -3.2 | 5.2
Cc1ccc(C)c(-n2nnnc2SCC(=O)NCCC2=CCCCC2)c1 | -2.1 | -0.5 | 16990* | -2.3 | -3.4
OCc1ccccc1NC(=S)Nc1cccnc1 | -3.1 | -6.6 | 25402* | -7.7 | -10.5
C/C(=N/NC(=O)c1ccncc1)c1cc2ccc(O)cc2oc1=O | -3.6 | -0.6 | 3743 | -10.9 | +
Cc1cc(C)c2nc(SCc3ccc([N+](=O)[O-])cc3)nc(C)c2c1 | 0.6 | ? | 20592* | -1.9 | -0.4
COc1ccc(OC)c(N(CC(=O)N2CCC(C)CC2)S(=O)(=O)c2ccc(OC)c(OC)c2)c1 | -38.5 | -0.5 | ? | -6.5 | 5.3
Cc1cc(C)n(-c2nc(SCCN(C)C)c3c4c(sc3n2)CCCC4)n1 | -2.4 | -7.3 | 17751* | -9.0 | 17.1
CCCN(CCC)C(=O)c1ccccc1C(=O)N(CCC)CCC | -6.8 | -2.1 | 3866 | -14.7 | -2.3
